Drawing on PubChem BioAssay (NCI), this text covers growth for 8 compounds.

What all share (experiment): NCI-60 one-dose screen, 48 h (100 = growth as untreated, 0 = no growth, -100 = all killed)
One experiment deals with NCI-H23 lung. Conditions: 10 µM unless noted.
The next experiment relates to NCI-H226 lung. Conditions: 10 µM unless noted.
For another experiment, the system named is NCI-H322M lung. The conditions noted are these: 10 µM unless noted.
The subject of a further experiment is HOP-62 NSCLC. The conditions noted are these: 10 µM unless noted.
For a further experiment, the system named is NCI-H460 lung. Conditions: 10 µM unless noted.
Another experiment concerns HOP-92 NSCLC. The conditions noted are these: 10 µM.
A further experiment concerns A549/ATCC NSCLC. Conditions: 10 µM unless noted.
In a further experiment the test system is 786-0 renal. Conditions: 10 µM unless noted.
The test system of the next experiment is COLO 205 colon. Conditions: 10 µM unless noted.
In the next experiment the test system is DU-145 prostate. Conditions: 10 µM unless noted.
The subject of the next experiment is K-562 leukemia. The conditions noted are these: 10 µM unless noted.
Another experiment has as its system MALME-3M melanoma. The conditions noted are these: 10 µM unless noted.
For another experiment, the system named is MDA-MB-231 breast. Conditions: 10 µM unless noted.
The next experiment has as its system SF-268 CNS. The conditions noted are these: 10 µM unless noted.
The subject of another experiment is SF-295 CNS. The conditions noted are these: 10 µM unless noted.
A further experiment deals with SF-539 CNS. Conditions: 10 µM unless noted.
The test system of another experiment is UACC-257 melanoma. Conditions: 10 µM unless noted.
Another experiment concerns RXF 393 renal. The conditions noted are these: 10 µM unless noted.
In the next experiment the test system is M14 melanoma. Conditions: 10 µM unless noted.
The test system of a further experiment is NCI-H522 lung. Conditions: 10 µM unless noted.

About 83,000 compounds went through this panel and 20% of them were active in at least one assay; those are over-represented in the sample as a whole.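 How to read the values: 0–100, growth inhibition (40 = 60% inhibited); 0, no net growth; -100 to 0, cell death (-40 = 40% of starting cells died; -100 = all dead).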 A number with no mark means an inactive call. Activity calls are given as the source filed them. Rule for the calls: active = growth percent below 10; inactive = the rest.

`COc1c(N2CC3CCCNC3C2)c(F)cc2c(=O)c(C(=O)N/N=C/c3ccc4c(c3)OCO4)cn(C3CC3)c12` (stereo not drawn): the growth in the experiment on NCI-H23 lung is 81.8%; in the experiment with NCI-H226 lung it was 86.5%; in the experiment with NCI-H322M lung, 88.3%; in the experiment on HOP-62 NSCLC, 101%; in the experiment on NCI-H460 lung, 79.2%; with HOP-92 NSCLC, 67.4%. Also, the growth in the experiment with A549/ATCC NSCLC is 70.2%; in the experiment with 786-0 renal, 50.3%; in the experiment with COLO 205 colon it was 85.5%; in the experiment on DU-145 prostate it was 68.9%; in the experiment with K-562 leukemia, 2.44% (active); in the experiment on MALME-3M melanoma it was 90.3%. The growth was 41.3% with MDA-MB-231 breast; 79.4% in the experiment on SF-268 CNS; 44.2% in the experiment with SF-295 CNS; -60.4% (active) with SF-539 CNS; 85.3% in the experiment on UACC-257 melanoma.
Consider `COc1cc(-c2nn(C(C)(C)C)cc2-c2ccnc(NCCCNS(=O)(=O)c3ccc(F)cc3)n2)ccc1Cl`, for which the growth is 82.3% in the experiment with NCI-H23 lung; 72% in the experiment with NCI-H226 lung; 87.4% in the experiment with NCI-H322M lung; 71.9% in the experiment with HOP-62 NSCLC; 84.2% with NCI-H460 lung; 70.4% with HOP-92 NSCLC. In addition, the growth in the experiment with A549/ATCC NSCLC was 50.2%; in the experiment with 786-0 renal, 76.3%; in the experiment with COLO 205 colon it was 96.1%; in the experiment on DU-145 prostate, 74.1%; with K-562 leukemia, 40.2%; in the experiment on MALME-3M melanoma, 86.1%. Moreover, the growth is 60.1% in the experiment on MDA-MB-231 breast; 8.65% (active) with RXF 393 renal; 58% in the experiment on SF-268 CNS; 80.5% in the experiment with SF-295 CNS; 91.2% with SF-539 CNS; 93.3% in the experiment on UACC-257 melanoma. Further, the growth with M14 melanoma was 93.3%.
For the compound `COc1ccc2c(c1)c(CC(=O)[Se]CC(=O)O)c(C)n2C(=O)c1ccc(Cl)cc1`, the growth with NCI-H23 lung is 78.9%; in the experiment on NCI-H226 lung it was 100%; in the experiment on NCI-H322M lung it was 46.8%; in the experiment on HOP-62 NSCLC, 29.3%; with NCI-H460 lung, 5.72% (active); with HOP-92 NSCLC it was 93.7%. In addition, the growth in the experiment on A549/ATCC NSCLC was 21.6%; in the experiment on 786-0 renal, 106%; in the experiment with COLO 205 colon, 129%; in the experiment on DU-145 prostate, 85%; with K-562 leukemia, 95.8%; in the experiment on MALME-3M melanoma, 112%. Further, the growth in the experiment on MDA-MB-231 breast is 54.1%; with SF-268 CNS it was 64.1%; in the experiment on SF-295 CNS, 11.1%; with SF-539 CNS it was 66.8%; with UACC-257 melanoma it was 110%.
Take `O=C(O)c1cn(C2CC2)c2cc(N3CCN(C(=O)CN4C(=O)CSC4=O)CC3)c(F)cc2c1=O`: the growth in the experiment with NCI-H23 lung was 103%; with NCI-H226 lung, 101%; in the experiment on NCI-H322M lung, 101%; with HOP-62 NSCLC, 75.8%; in the experiment on NCI-H460 lung, 107%; in the experiment on HOP-92 NSCLC it was 104%. Also, the growth in the experiment with A549/ATCC NSCLC is 93.5%; in the experiment with 786-0 renal, 94.1%; in the experiment with COLO 205 colon, 113%; in the experiment on DU-145 prostate, 90.5%; in the experiment with K-562 leukemia, 102%; with MALME-3M melanoma it was 103%. Besides, the growth with MDA-MB-231 breast was 81.2%; with RXF 393 renal, 61.7%; with SF-268 CNS it was 83.5%; with SF-295 CNS it was 106%; in the experiment with SF-539 CNS it was 88.5%; with UACC-257 melanoma it was 107%. In the experiment with M14 melanoma, the growth was 108%.
As to `O=C(Nc1ccc2c(ccn2Cc2ccccn2)c1)c1ccnnc1`, the growth was 94.6% in the experiment on NCI-H23 lung; 87.3% in the experiment with NCI-H226 lung; 98.5% with NCI-H322M lung; 76.4% with HOP-62 NSCLC; 104% in the experiment with NCI-H460 lung; 87.6% in the experiment with HOP-92 NSCLC. The growth is 91.4% in the experiment on A549/ATCC NSCLC; 86% in the experiment on 786-0 renal; 110% in the experiment on COLO 205 colon; 89.1% in the experiment on DU-145 prostate; 99.6% with K-562 leukemia; 103% in the experiment with MALME-3M melanoma. The growth was 71.1% in the experiment with MDA-MB-231 breast; 59.3% in the experiment on RXF 393 renal; 81.9% with SF-268 CNS; 94.7% in the experiment on SF-295 CNS; 97.7% with SF-539 CNS; 106% in the experiment with UACC-257 melanoma. For the same compound, in the experiment on M14 melanoma, the growth is 99.7%.
In the case of `O=C(NCCN1CCCC1)c1ccc(-c2nc3ccc4[nH]ncc4c3c3c2CCCC3)cc1`, the growth in the experiment with NCI-H23 lung is -14.8% (active); with NCI-H226 lung it was 13.6%; with NCI-H322M lung it was 3.73% (active); in the experiment on HOP-62 NSCLC, 15.8%; in the experiment with NCI-H460 lung it was -5.93% (active); in the experiment on HOP-92 NSCLC, -15.4% (active). The growth was 6.08% (active) in the experiment with A549/ATCC NSCLC; 6.43% (active) with 786-0 renal; -14.8% (active) in the experiment with COLO 205 colon; 6.08% (active) in the experiment on DU-145 prostate; 0.479% (active) with K-562 leukemia; -2.3% (active) with MALME-3M melanoma. Moreover, the growth in the experiment with MDA-MB-231 breast was -2.53% (active); with SF-268 CNS, -11.3% (active); with SF-295 CNS, 3.28% (active); in the experiment with SF-539 CNS it was -63.2% (active); in the experiment with UACC-257 melanoma, 23.8%.
With `Cc1ccc(-c2cc3nc(C(Cl)Cl)nc(-c4cccs4)n3n2)cc1`, the growth in the experiment with NCI-H23 lung is 83.9%; in the experiment on NCI-H226 lung it was 87.3%; with NCI-H322M lung, 38.6%; with HOP-62 NSCLC, 54.1%; with NCI-H460 lung it was 3.91% (active); in the experiment with HOP-92 NSCLC, 80%. Moreover, the growth was 100% with 786-0 renal; 43.7% in the experiment on COLO 205 colon; 3.22% (active) with DU-145 prostate; 93.2% in the experiment with K-562 leukemia; 71.7% with MALME-3M melanoma; 41.6% with MDA-MB-231 breast. Also, the growth was 40.5% with RXF 393 renal; 82.2% in the experiment on SF-268 CNS; 32.8% with SF-295 CNS; 68.5% in the experiment with SF-539 CNS; 106% in the experiment with UACC-257 melanoma.
For `c1cc(-c2nc3ccc4[nH]ncc4c3c3c2CCCC3)[nH]n1`, the growth in the experiment on NCI-H23 lung is 54.8%; with NCI-H226 lung it was 74.9%; with NCI-H322M lung it was 76.6%; in the experiment on HOP-62 NSCLC, 68.6%; in the experiment on NCI-H460 lung it was 38.8%; in the experiment on NCI-H522 lung, 30.9%. Further, the growth in the experiment on A549/ATCC NSCLC was 48.1%; with 786-0 renal, 64.7%; with COLO 205 colon, 54.1%; in the experiment on DU-145 prostate, 63%; with K-562 leukemia it was 64%; in the experiment with MALME-3M melanoma it was 87.7%. Further, the growth with MDA-MB-231 breast is 89.2%; with RXF 393 renal, 38%; in the experiment with SF-268 CNS, 71.4%; in the experiment with SF-295 CNS it was 67.5%; in the experiment on SF-539 CNS, 54.1%; in the experiment with UACC-257 melanoma, 91.1%.
